Screens from PubChem.
Compounds with a hit are over-represented: about 12% of the library has one in this group of screens.
Pf growth 96h: Primary qHTS for delayed death inhibitors of the malarial parasite plastid, 96 hour incubation | P. falciparum luciferase reporter growth, 96 h | Potency, µM (top dose mostly 28.7 µM), inactives show top-dose activity change, negative = inhibition, actives largely listed as inhibitors | 320,000 compounds, 6.9% hits | AID 504834, 2011; note: % is set by controls: 0 for no effect and ±100 for the full control effect
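Two parasite generations (96 h, 37 C, 5% CO2) of compound exposure in infected erythrocytes (0.05% parasitemia, 2% hematocrit). Luciferase-reporter P. falciparum; decreased luminescence indicates inhibited growth, aimed at apicoplast-acting delayed death.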
SARS PLpro yeast: qHTS of Yeast-based Assay for SARS-CoV PLP | S. cerevisiae expressing SARS-CoV PLpro, growth rescue | 330,000 compounds, 0.19% hits | AID 485353, 2010 | Potency, µM (top dose mostly 32.9 µM), without a hit: at the highest dose activity, positive = growth rescue, most hits filed as activators; calls by dose curve; note: 0% is about no effect; nearly all actives have a fitted effect of over 55% in size
Pf growth 48h: Primary qHTS for delayed death inhibitors of the malarial parasite plastid, 48 hour incubation. P. falciparum luciferase growth in erythrocytes, 48 h. Potency, µM (doses to about 28.7 µM), inactives show at the top dose activity change, negative = inhibition, usual class: inhibitors. 310,000 compounds, 5.9% hits; note: % is set by controls: 0 for no effect and ±100 for the full control effect
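Erythrocytes infected with P. falciparum carrying an integrated firefly luciferase reporter (2% hematocrit, 0.1% parasitemia final) were exposed to compounds in RPMI 1640 with 0.5% Albumax at 37 C, 5% CO2. Growth inhibition was scored as reduced luminescence.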
Sm TGR inh: qHTS Assay for the Inhibitors of Schistosoma Mansoni Peroxiredoxins; Schistosoma mansoni thioredoxin glutathione reductase (TGR), Q962Y6; purified TGR, DTNB reduction, TNB absorbance 405 nm; Potency, µM (top dose mostly 114 µM), without a hit: at the top dose activity change, negative = inhibition, most hits filed as inhibitors; 360,000 compounds, 3% hits; note: % is set by controls: 0 for no effect and ±100 for the full control effect; nearly all actives have a fitted effect of over 60% in size
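First, TGR (20 nM dispensed) and NADPH were mixed with compound. Second, a 15 min room-temperature incubation followed. Third, further NADPH and then DTNB were added to start the reaction. Finally, TNB absorbance was monitored kinetically.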
Active calls of the source: *. Unless noted, calls come from the whole dose curve; as a rule, active = well fitted curve in the direction sought with a large enough effect; inconclusive = small, poorly fitted or top-dose-only effect, or another doubt; inactive = no such curve, though single readings can be large; an effect the other way counts as inactive or inconclusive. Potency is the fitted concentration of half-maximal effect.

What do the screens show for `Cc1cccc(N2CCN(c3cccc(C)c3)C2c2cccnc2)c1`?
Pf growth 96h: -24%; SARS PLpro yeast: -10%; Pf growth 48h: 1.9µM*; Sm TGR inh: -15%

Results for O=C(/C=C/c1ccco1)NCCCN1CCOCC1 ?
Pf growth 96h: -24%; SARS PLpro yeast: 1%; Pf growth 48h: 10%; Sm TGR inh: 11µM*

What do the screens show for `C=CCNc1nnc(SC2CC(=O)N(c3ccc(OCCC)cc3)C2=O)s1` (stereo unspecified)?
Pf growth 96h: -4%; SARS PLpro yeast: -43%; Sm TGR inh: 4µM*

Results for COc1cnc(-c2ccccn2)nc1Oc1ccc(Cl)c2ccccc12 ?
Pf growth 96h: 6.6µM*; SARS PLpro yeast: -14%; Pf growth 48h: 2.1µM*; Sm TGR inh: 11%

How did COc1ccc(-n2ncc3c2CC(C)(C)CC3NC(=O)CCN2CCCCC2=O)cc1 (stereo unspecified) do in these assays?
Pf growth 96h: -13%; SARS PLpro yeast: 16%; Pf growth 48h: -8%; Sm TGR inh: -3%

What do the screens show for `CCCCNC(=O)NS(=O)(=O)c1ccc(N)cc1`?
Pf growth 96h: 10%; Pf growth 48h: 11%

How did O=C1CC(N2CCN(c3ccc(F)cc3)CC2)C(=O)N1Cc1ccc(N2CCCC2=O)cc1 (stereo unspecified) do in these assays?
SARS PLpro yeast: -4%; Pf growth 48h: inconclusive; Sm TGR inh: 45µM*

What do the screens show for `Cc1ccccc1N=C(NOCc1ccccc1)c1nonc1N`?
Pf growth 96h: inconclusive; SARS PLpro yeast: -34%; Pf growth 48h: inconclusive; Sm TGR inh: 2%

How did CCC(C)NC(=O)CS(=O)Cc1nc(-c2cccc(OC)c2)oc1C (stereo unspecified) do in these assays?
Pf growth 96h: 6%; SARS PLpro yeast: 2%; Sm TGR inh: 28µM*

How did Cc1noc(C)c1COc1ccccc1C(=O)N(C)Cc1ccc(C(C)(C)C)cc1 do in these assays?
Pf growth 96h: 15µM*; SARS PLpro yeast: -8%; Pf growth 48h: 12µM*; Sm TGR inh: -15%

What do the screens show for `CCSc1nc(-c2ccc(OC)cc2)cc(-c2ccccc2)c1C#N`?
Pf growth 96h: 13µM*; SARS PLpro yeast: 6%; Sm TGR inh: -7%

Results for CN1CCN(NC(=O)COc2cccc(C(F)(F)F)c2)CC1 ?
Pf growth 96h: inconclusive; SARS PLpro yeast: -11%; Pf growth 48h: 4%; Sm TGR inh: -2%

Results for Cc1c(OCC(=O)NCc2ccncc2)ccc2c3c(c(=O)oc12)CCC3 ?
Pf growth 96h: 13µM*; SARS PLpro yeast: inconclusive; Pf growth 48h: inconclusive; Sm TGR inh: -2%

How did O=C(NCCC(=O)N(CCc1ccccc1)Cc1ccccc1)c1ccc(Br)cc1 do in these assays?
Pf growth 96h: 13µM*; Pf growth 48h: inconclusive; Sm TGR inh: 6%

How did COc1cc2nc3c4ccccc4n(CC#N)c3nc2cc1OC do in these assays?
Pf growth 96h: 23%; SARS PLpro yeast: 3%; Pf growth 48h: 8%; Sm TGR inh: 0%

Results for O=C(NC1(C(F)(F)F)Oc2ccccc2O1)N1CCC2(CC1)OCCO2 ?
Pf growth 96h: inconclusive; SARS PLpro yeast: -6%; Pf growth 48h: -15%; Sm TGR inh: 18µM*

Results for CNC(=O)C[C@@H](N)C(=O)N[C@@H](C(=O)N[C@@H]1C(=O)N2[C@@H]1SC(C)(C)[C@@H]2C(=O)O)c1ccc(O)cc1 ?
Pf growth 96h: inconclusive; Pf growth 48h: 4%

What do the screens show for `COC(=O)c1ccc(NC(=O)CN2CCOCC2)cc1`?
Pf growth 96h: 28%; SARS PLpro yeast: 3%; Pf growth 48h: 26%; Sm TGR inh: 2%

How did O=C1C(Cl)=C(NC(=O)c2ccccc2)C(=O)C(Cl)=C1NC(=O)c1ccccc1 do in these assays?
Pf growth 96h: inconclusive; SARS PLpro yeast: -11%; Sm TGR inh: inconclusive

What do the screens show for `CCOC(=O)N1CCC(NC(=O)CS(=O)(=O)Cc2nc(-c3ccccc3Cl)oc2C)CC1`?
Pf growth 96h: inconclusive; SARS PLpro yeast: -1%; Pf growth 48h: 18%; Sm TGR inh: -32%

How did Cc1cccc(N(C(=O)Cc2cccs2)C(C(=O)NC2CCCC2)c2ccncc2)c1 (stereo unspecified) do in these assays?
Pf growth 96h: -17%; SARS PLpro yeast: 6%; Pf growth 48h: -48%; Sm TGR inh: 1%
